# According to PubChem BioAssay (NCI):
# This is part of a sample that, as a whole, favours compounds with a hit. Of some 83,000 tested, about 20% had one in any assay.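 Method: cells in 96-well plates; compound added at one concentration; 48 h incubation; percent growth measured; values under 10 scored active.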 A number with no mark means an inactive call. Calls of active or inactive are those of the source.
# Experiments:
# Test in all cases: NCI-60 one-dose screen, 48 h (100 = growth as untreated, 0 = no growth, -100 = all killed)
# Settings in all cases: 10 µM unless noted
# [1] = tested on: EKVX NSCLC
# [2] = tested on: SN12C renal
# [3] = tested on: UO-31 renal
# [4] = tested on: TK-10 renal
# [5] = tested on: A498 renal
# [6] = tested on: CCRF-CEM leukemia
# [7] = tested on: MOLT-4 leukemia
# [8] = tested on: SR leukemia
# [9] = tested on: RPMI-8226 leukemia
# [10] = tested on: OVCAR-8 ovarian
# [11] = tested on: OVCAR-5 ovarian
# [12] = tested on: OVCAR-4 ovarian
# [13] = tested on: SK-OV-3 ovarian
# [14] = tested on: IGROV1 ovarian
# [15] = tested on: OVCAR-3 ovarian
# [16] = tested on: NCI/ADR-RES ovarian
# [17] = tested on: ACHN renal
# [18] = tested on: CAKI-1 renal
# [19] = tested on: HS 578T breast
Structure (SMILES),growth [1],growth [2],growth [3],growth [4],growth [5],growth [6],growth [7],growth [8],growth [9],growth [10],growth [11],growth [12],growth [13],growth [14],growth [15],growth [16],growth [17],growth [18],growth [19]
O=C(CNC(=O)c1cccc2ccccc12)Nc1ccccc1Oc1ccc(O)cc1,52.4% [5 µM],55% [5 µM],45.2% [5 µM],43.6% [5 µM],17.6% [5 µM],22.4% [5 µM],19.6% [5 µM],30.4% [5 µM],24.2% [5 µM],28.4% [5 µM],40.3% [5 µM],70.4% [5 µM],28.9% [5 µM],38% [5 µM],-6.31% [5 µM] (active),23.5% [5 µM],,,
CC(=O)N1N=C(c2ccc3c(c2)OCO3)CC1c1c(C)nn(-c2ccccc2)c1N(C)Cc1ccccc1 (configuration not stated),72.9%,72.9%,51.9%,80.9%,67.4%,69.5%,41.9%,67%,58.8%,,97.1%,66.3%,84.2%,51.5%,79.4%,63%,81.3%,,
COc1cc(C2CC(C3C(=O)N(C)C(=O)N(C)C3=O)=NN2c2cc(Cl)cc(Cl)c2)cc(OC)c1OC (configuration not stated),93.8%,93.6%,83.2%,94.1%,88.5%,88.3%,88.9%,94.5%,,96.7%,108%,96%,95.6%,102%,97.2%,87.2%,,,
O=C1CNc2cc(Cl)ccc2N1,89.1%,103%,81.6%,,97.3%,93.3%,87.4%,94.7%,103%,99.7%,102%,115%,106%,103%,108%,108%,98.6%,97.8%,97.4%
COc1cc(/C=C2\CN(S(=O)(=O)c3ccc(C)cc3)C/C(=C\c3cc(CN4CCOCC4)c(O)c(OC)c3)C2=O)cc(CN2CCOCC2)c1O,11.6%,-19.3% (active),-89.3% (active),,36.5%,8.78% (active),4.35% (active),4.35% (active),-24.8% (active),2.94% (active),-26% (active),24.8%,42.6%,-17% (active),-17.3% (active),5.42% (active),-82.4% (active),9.3% (active),27.3%
COc1ccc(C2=NN(C(C)=O)C(c3cccc(Nc4ccnc5cc(Cl)ccc45)c3)C2)cc1 (configuration not stated),64.7%,48.5%,37.5%,58.3%,33.1%,40.8%,22.3%,-8.23% (active),41%,50%,87.2%,42%,52.9%,65.7%,59.3%,43.6%,60.8%,,
CN1C(=O)C(C2=NN(C=O)C(c3ccc(F)cc3)C2)C(=O)N(C)C1=O (configuration not stated),101%,97.3%,96.6%,99.1%,96.7%,77.4%,93.8%,101%,95.8%,98.9%,97.1%,102%,94.6%,104%,99.9%,99.2%,,,
Cc1sc2nc(NCc3ccccc3)[nH]c(=O)c2c1C,70.3%,68.5%,74.6%,67%,48.9%,58.9%,44%,14.4%,49.6%,59.7%,70.5%,91.7%,50.8%,67.9%,40.7%,31.2%,84%,,
Cc1cc2c(cc1C)[n+](Cc1ccc3ccccc3c1)cn2Cc1ccc2ccccc2c1,-64.3% (active),-87.2% (active),-57.1% (active),-87.7% (active),-68% (active),-35.1% (active),-64.1% (active),-50.6% (active),-49.6% (active),-79% (active),-87.1% (active),-76% (active),-27% (active),-84.9% (active),-94.2% (active),80.7%,-63.9% (active),,
O=C(CNC(=O)c1cccc2ccccc12)Nc1ccccc1Cc1ccccc1,54.9% [5 µM],56.3% [5 µM],60.7% [5 µM],49.6% [5 µM],38.2% [5 µM],20.4% [5 µM],19.2% [5 µM],18.8% [5 µM],39.1% [5 µM],37.6% [5 µM],66.4% [5 µM],81.2% [5 µM],45% [5 µM],53% [5 µM],,17% [5 µM],56.9% [5 µM],,
c1ccc2c(-c3nc4ccccc4[nH]3)cccc2c1,70%,47.3%,60.5%,,29.1%,22.3%,11.6%,12.5%,33.2%,47.4%,62.9%,77.3%,30.8%,44.1%,12.2%,-16.2% (active),52.7%,61.2%,44.5%
O=C(Nc1nc2c(C(F)(F)F)cccc2s1)c1cc(Cl)ccc1O,11.1%,-4.79% (active),-10.9% (active),10.2%,-36.9% (active),10.7%,-8.05% (active),7.18% (active),-22.7% (active),6.2% (active),29.3%,21.8%,-8.89% (active),24.2%,10.1%,1.26% (active),5.28% (active),,
COc1ccc(C(=O)/C=C/c2ccc(C)cc2)cc1OC,93%,75.7%,-12% (active),114%,80.7%,23.4%,,,18.9%,,90.1%,72.6%,97.7%,-18.8% (active),4.42% (active),71.2%,86.2%,,107%
COc1ccc(N2CCN(CC(=O)N3CCN(c4nnc(-c5ccccc5)c(-c5ccccc5)n4)CC3)CC2)cc1,35.3%,46.8%,24.9%,64.7%,44.1%,32.4%,1.56% (active),,,,90.3%,49.8%,80.7%,,49.5%,49.9%,,76.5%,54.7%
O=c1[nH]c(N2CCC(Cc3ccccc3)CC2)nc2sc3c(c12)CCCC3,99.5%,103%,102%,99%,102%,91.6%,,109%,107%,96.3%,107%,110%,101%,106%,106%,96.6%,104%,,
O=C(/C=C/c1cccc(Nc2ccnc3cc(Cl)ccc23)c1)c1ccc(Cl)cc1,60.3%,37.6%,30.1%,49%,44.1%,24.4%,24.1%,-9.97% (active),-9.58% (active),45.1%,60.4%,45.6%,76.7%,40.7%,56.8%,38.1%,51.1%,,
Cc1n(Cc2ccc3ccccc3c2)cc[n+]1Cc1ccc2ccccc2c1,47%,2.52% (active),81.5%,23.5%,31.2%,24.1%,11.3%,-3.72% (active),2.6% (active),3.06% (active),20.6%,9.29% (active),21%,-38.1% (active),-1.02% (active),92.7%,80.1%,,
COc1cc(C2CC(C3C(=O)N(C)C(=O)N(C)C3=O)=NN2C=O)cc(OC)c1OC (configuration not stated),100%,94%,101%,87.4%,95.1%,82.8%,92.7%,105%,99.7%,93.9%,107%,107%,76.4%,110%,107%,99.8%,105%,,
